Hits are enriched below; roughly 2.9% of the tested compounds scored in any of these assays.
Nrf2 inh: Nrf2 qHTS screen for inhibitors. actives 2.1% (n = 360,000). AID 504444, 2011. A549 ARE-Fluc reporter, luciferase luminescence, 18-24 h. Potency, µM (highest dose often 46 µM), for the others: top-dose activity change, negative = inhibition, actives largely listed as inhibitors; also: % is scaled to controls: 0 for no effect and ±100 for the full control effect; nearly all actives have a fitted effect of over 60% in size
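Quantitative HTS in A549 cells stably bearing an antioxidant response element-firefly luciferase construct. Inhibition of Nrf2-driven transcription was scored by luminescence after 18-24 h of compound exposure at 37 °C.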
A549 tox: Nrf2 qHTS screen for inhibitors: counterscreen for cytotoxicity | A549 ARE-Fluc cells, CellTiter-Fluor viability, 18-24 h | Potency, µM (series often up to 46 µM), for the others: at the highest dose activity change, negative = cytotoxicity, most hits filed as inhibitors | AID 504648, 2011 | actives 0.16% (n = 390,000); also: % is scaled to controls: 0 for no effect and ±100 for the full control effect
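A549 ARE-Fluc cells in 5% FBS OPTI-MEM, 5000 cells/well, rested 2 h then exposed to compounds in concentration-response for 18-24 h at 37 °C. Viability by CellTiter-Fluor fluorescence (Ex 405/Em 525) after 30 min; luciferase luminescence (BugLite, 15 min, RT) read afterwards.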
Nrf2 ARE act: qHTS of Nrf2 Activators | AREc32 ARE-luciferase reporter (MCF7-derived line), luminescence, 24 h | Potency, µM (titrated, usually from 46.1 µM), for inactives: top-dose activation, actives largely listed as activators | actives 0.31% (n = 410,000) | AID 624171, 2012; also: % of control where 0% means no effect; nearly all actives have a fitted effect of over 65% in size
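Luciferase luminescence (Steady-Glo, 30 min at room temperature) served as the read-out of ARE activation in AREc32 cells treated with compounds for 24 hr at 37 deg C.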
S2 tox: Viability Counterscreen for Primary qHTS for Inhibitors of ATXN expression. actives 0.49% (n = 400,000). S2 cells (HEK-293 line with an ATXN2-luciferase reporter) viability, CellTiter-Fluor protease fluorescence, 24 h. Potency, µM (series often up to 56.7 µM), usual class: cytotoxic; also: nearly all actives have a fitted effect of over 40% in size
ATXN2 expr inh: Primary qHTS for Inhibitors of ATXN expression. HEK-293 ATXN2-luciferase reporter, luminescence, 24 h. Potency, µM (highest dose often 57 µM), without a hit: at the highest dose activity change, negative = inhibition, actives largely listed as inhibitors. actives 0.72% (n = 360,000). AID 1745845, 2022; also: % is scaled to controls: 0 for no effect and ±100 for the full control effect; nearly all actives have a fitted effect of over 55% in size
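qHTS (up to 57 uM final) was run with 24 h compound exposure of reporter cells at 37 °C. Each well was multiplexed: SteadyGlo luminescence measured ATXN2-luciferase expression after a fluorogenic Gly-Phe-AFC viability readout (25 uM final).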
The depositor's hits bear a star; i = inactive; ? = inconclusive; . = no result shown; ! = not active in a repeat. Calls follow the shape of the dose curve; as a rule, active = well fitted curve in the direction sought with a large enough effect; inconclusive = small, poorly fitted or top-dose-only effect, or another doubt; inactive = no such curve, though single readings can be large; an effect the other way counts as inactive or inconclusive. Potency is read from the fitted curve at half-maximal effect.

SMILES	Nrf2 inh	A549 tox	Nrf2 ARE act	S2 tox	ATXN2 expr inh
COc1ccc(C(=O)Nc2ccc(C)c(S(=O)(=O)N3CCCCCC3)c2)cc1	21µM*	-19%	2%	i	?
CC(=O)N1CCN(Cc2nc3cc(NC(=O)c4ccccc4Cl)ccc3n2C)CC1	-25%	-16%	0%	i	-13%
O=C(c1ccccc1)c1ccc2ccccc2c1	?	5%	5%	i	41%
CCOc1ccc(CCN2C(=S)N([C@@H](Cc3ccc(O)cc3)CN3CCC[C@@H]3CN3C(=S)NC[C@@H]3CC(C)C)C[C@@H]2Cc2ccc(O)cc2)cc1	.	.	-1%	7.1µM*	?
CC(=O)Oc1ccc2nonc2c1OC(C)=O	-9%	-18%	.	.	.
CC(C)CC(COCc1ccc(C(F)(F)F)cc1)N1CCN(C(=O)c2ccc(C(F)(F)F)cc2)CCC1=O (stereo not drawn)	23µM*	?	-3%	?	?
Cc1cccc(OCC(=O)Nc2ccc3c(c2)nc(CCN2CCN(c4ccccn4)CC2)n3C)c1	?	-14%	0%	?	14µM*
Cc1c(C(=O)Nc2cc(F)ccc2F)sc2nc(-c3ccc(F)cc3)cn12	.	4%	-1%	.	.
Cc1ccc(NC(=O)NCCOCCn2c(=O)oc3ccccc32)cc1F	?	5%	0%	i	-20%
Cc1cc(C)cc(NC(=O)/C=C/c2ccc([N+](=O)[O-])s2)c1	16%	-6%	?	i	?
O=C(CSc1nnc2ccc3ccccc3n12)c1ccc(F)cc1	?	0%	13µM*	i	14%
Cc1ccccc1NC(=O)/C=C/c1ccc([N+](=O)[O-])s1	?	?	?	10µM*	10µM*
CCOC(=O)c1c(-c2ccccc2)csc1NC(=O)CSc1nnc(C)s1	13µM*	-10%	1%	i	-18%
CC(C)(C)OC(=O)NCCCCCNC(=O)c1[nH]cnc1C(=O)Nc1ccc(Cl)cc1	16µM*	?	-4%	?	?
Cc1ccc(C)c(NC(=O)Cn2nnc(C(=O)Nc3c(C)cccc3C)c2N)c1	-14%	-3%	-1%	?	-6%
S=C1Nc2ccccc2CS1	.	.	3%	i	.
O=C(Nc1ccccc1N1CCCC1)c1ccc([N+](=O)[O-])o1	16µM*	?	?	?	?
O=C(CCl)N(c1ccc(Cl)cc1)c1c[nH]c2ccccc12	21µM*	?	-3%	18µM*	?
Clc1ccc2nc(-c3ccco3)c(Cc3ccsc3)n2c1	.	.	11µM*	i	-1%
COc1ccc(N(C(=O)c2ccco2)C(C(=O)NC2CCCCC2)c2cccs2)cc1OC (stereo not drawn)	-10%	-10%	0%	?	1%
Cc1ccc2oc(-c3ccc(C)c(NC(=O)c4ccc5c(c4)OCCO5)c3)nc2c1	0%	-2%	0%	?	4%
O=C(CSc1nncn2c1cc1sccc12)Nc1ccccc1C(F)(F)F	21µM*	13%	2%	.	.
O=C(Cc1cccc(NC(=O)C2CCCN(C(=O)CCc3ccccc3)C2)c1)Nc1cccc(C(=O)N2CCCC2)c1 (stereo not drawn)	-23%	2%	-1%	i	-32%
Cc1nnc(SCC(=O)NC2CCCCC2)n1C1CCCCC1	-9%	1%	0%	?	3%
CC1(C)Oc2ccc(C(=O)N3CCOCC3)cc2N(CC(=O)N2CCOCC2)C1=O	?	-2%	0%	i	5%
SMILES	Nrf2 inh	A549 tox	Nrf2 ARE act	S2 tox	ATXN2 expr inh
COc1ccc(CNC(=O)C2CCN(C(=O)N(C)C)CC2)c(OC)c1	-4%	-1%	0%	i	7%
O=C(Nc1ccc(S(=O)(=O)N2CCCC2)cc1)c1cnccn1	-15%	-20%	0%	i	2%
O=C(Nc1ccc([N+](=O)[O-])cc1)Nc1nc(-c2ccc(Cl)s2)cs1	?	?	7%	14µM*	7.9µM*
Cc1nn2c3c(cnc2c1-c1ccccc1)C(=O)CC(c1ccco1)C3 (stereo not drawn)	-25%	-12%	1.3µM*	i	14%
Cc1ccc(CNC(=O)CCS(=O)(=O)c2cc3c(cc2Cl)NC(=O)CO3)cc1	26µM*!	-7%	0%	i	1%
CC(=O)c1ccc(-c2csc3ncnc(Sc4nnnn4C)c23)cc1	?	-2%	.	.	.
O=S(=O)(c1ccc(Cl)cc1)N1CCN(C(=S)Nc2ccccc2F)CC1	6%	8%	0%	i	-16%
Cc1ccc(OCCn2c(C3CC(=O)N(Cc4ccc(F)cc4)C3)nc3ccccc32)c(C)c1 (stereo not drawn)	23µM*	-1%	-4%	?	?
O=C(Nc1ccc([N+](=O)[O-])cc1)Nc1ccc([N+](=O)[O-])cc1	.	.	.	i	-12%
Cc1ccccc1CN(C)C(=O)c1ccc2ccccc2n1	5%	0%	0%	i	9%
COc1ccc(-c2cc(C)no2)cc1S(=O)(=O)N1CCc2ccccc21	-16%	-1%	1%	.	.
Cc1ccc(-c2csc(NC(=O)CCNC(=O)c3ccccc3Cl)n2)cc1	23µM*	-6%	7%	?	.
Cc1ccc(NC(=O)c2ccncc2)cc1S(=O)(=O)N(C)C	3%	-3%	1%	i	-4%
COc1ccc(C2CC(c3cccs3)=NN2C(=O)CSc2nc3c(cnn3-c3ccccc3)c(=O)[nH]2)cc1 (stereo not drawn)	16µM*	-26%	-1%	i	-9%
CCCCCCn1nc(C(=O)OCC(=O)NC2CCS(=O)(=O)C2)c2ccccc2c1=O (stereo not drawn)	-16%	-1%	0%	i	-23%
Cc1ccc(NC(=O)c2cnc3cc(C)ccn3c2=O)c(C)c1	?	-18%	3%	i	47%
O=C(Nc1nc2cc(Cl)ccc2s1)C1CCCN(S(=O)(=O)c2cccc3cccnc23)C1 (stereo not drawn)	?	-16%	-3%	?	18µM*
CCN(C(=O)COC(=O)/C=C/c1nc2ccccc2s1)c1c(N)n(Cc2ccccc2)c(=O)[nH]c1=O	-19%	9%	13µM*	i	-11%

High-throughput results: PubChem BioAssay, National Center for Advancing Translational Sciences (NCATS)
